Laboratory results from the supplement of paper PMC7156485.
± gives the standard deviation of the averaged measurements.
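Wherever H1.0 immunofluorescence intensity relative to DMSO is given: TDF is a line of transformed human dermal fibroblasts of mesenchymal origin.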
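Wherever cell number relative to DMSO is given: TDF denotes transformed human dermal fibroblasts of mesenchymal origin.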

Each molecule was assayed on TDF (assay: cell number relative to DMSO (% of DMSO); higher = more cells (less growth inhibition / toxicity)). Details: concentration: 10 µM; 24 h.
In short: (§1)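 Six fields per well were imaged at ×10 after the cells were fixed in 3.7% formaldehyde and stained with a rabbit anti-H1.0 antibody, an AlexaFluor 647 secondary and DAPI. The HCC1569 and TDF cells had been plated at 800 per well in 384-well plates (RPMI, 10% FBS) and treated in triplicate with compounds at 10 µM for 24 h at 37 °C. The values are the median of replicates of H1.0 nuclear intensity or cell number, as percent of the plate control. Smoothing for positional effects was applied to HCC1569 data.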
Molecule `Cc1[nH]c2ccc(O)cc2c1CCN.O=C(O)C=CC(=O)O` [2-Methyl-5-hydroxytryptamine maleate] has a cell number of 98.7.
Work on `COC1C(O)C(C)OC(OC2CCC3(C=O)C(CCC4C3CCC3(C)C(C5=CC(=O)OC5)CCC43O)C2)C1O` (stereo not given) [Peruvoside] yielded a cell number of 44.
In the case of `CCCN(CCC)C1CCc2c(F)ccc(O)c2C1.Cl` (stereo not drawn) [S(-)-UH-301 hydrochloride], the cell number is reported as 97.9.
With `CN1[C@@H]2CC[C@H]1C[C@@H](OC(=O)[C@H](CO)c1ccccc1)C2` [L-Hyoscyamine] the cell number was 117.
Work on `COCC1OC(=O)c2coc3c2C1(C)C1=C(C3=O)C2CCC(=O)C2(C)CC1OC(C)=O` (stereo not given) [Wortmannin] yielded a cell number of 91.8.
`CS(=O)(=O)O.Cc1c(C(=O)c2cccc3ccccc23)c2cccc3c2n1C(CN1CCOCC1)CO3` (stereo not drawn) [( R)-(+)-WIN 55,212-2 mesylate] showed a cell number of 53.4.
For `CN(C)C(=O)Oc1cccc([N+](C)(C)C)c1.[Br-]` [Neostigmine bromide], the cell number was 98.4.
`NCCc1c[nH]c2ccc(C(N)=O)cc12.O=C(O)C=CC(=O)O` [5-Carboxamidotryptamine maleate] gave a cell number of 103.
For `CN1CC(CNC(=O)OCc2ccccc2)CC2c3cccc4c3c(cn4C)CC21` (stereo not given) [Metergoline], the cell number was 105.
Work on `CC(C)c1cc2c(c(O)c1O)C1(C(=O)O)CCCC(C)(C)C1CC2` (stereo not given) [Carnosic acid] yielded a cell number of 99.9.
Molecule `CC(=O)C1CCC2C3CCC4CC(O)CCC4(C)C3CCC12C` (stereo not drawn) [5alpha-Pregnan-3alpha-ol-20-one] has a cell number of 107.
`CC1=C(O)C(=O)C2OC2C1=O` (single isomer, unassigned; (-)) was tested, and the cell number was 98.1.
`CC12C(=O)OC(=O)C1(C)C1CCC2O1` (stereo not given) [Cantharidin] showed a cell number of 10.9 ± 0.21.
`CCCCCC=CCC=CCC=CC=CC(CCCC(=O)O)OO` (stereo not given) showed a cell number of 100.
For `CCCN(CCC)C(=O)Cc1c(-c2ccc(Cl)cc2)nc2ccc(Cl)cn12`, the cell number was 93.7.
`NC(CCCCCP(=O)(O)O)C(=O)O` (stereo not drawn) [D(-)-2-Amino-7-phosphonoheptanoic acid] was tested, and the cell number was 95.2.
With `Cl.Cl.Clc1cccc(N2CCNCC2)c1` [1-(3-Chlorophenyl)piperazine dihydrochloride] the cell number was 87.5.
In the case of `CNC1CC(c2ccc(Cl)c(Cl)c2)c2ccccc21.Cl` (stereo not given) [Indatraline hydrochloride], the cell number is reported as 85.9.
With `COc1ccc2c(c1)C13CCCCC1C(C2)NCC3.Cl` (stereo not given) [3-Methoxy-morphanin hydrochloride] the cell number was 107.
Work on `Cl.NCC#Cc1ccccc1` [3-Phenylpropargylamine hydrochloride] yielded a cell number of 110.
`NNC(=O)c1ccc(O)cc1` [4-Hydroxybenzhydrazide] showed a cell number of 100.
`CCCN1CC(CSC)CC2c3cccc4[nH]cc(c34)CC21.CS(=O)(=O)O` (stereo not given) [Pergolide methanesulfonate] gave a cell number of 98.2.
In the case of `Cc1cc(C(=O)CN2CCCC2)c(C)n1-c1ccc(F)cc1`, the cell number is reported as 102.
Work on `CN1CCc2cccc(Cl)c2CC1.Cl` yielded a cell number of 98.7.
In the case of `Cc1o[nH]c(=O)c1CC(N)C(=O)O` (racemic), the cell number is reported as 101.
`NC(CP(=O)(O)O)C(=O)O` (racemic) was tested, and the cell number was 104.

What follows are molecules tested on TDF (assay: H1.0 immunofluorescence intensity relative to DMSO (% of DMSO); higher = stronger H1.0 induction, active = 120 or more). Details: concentration: 10 µM; 24 h.
In short: as §1
`CC(N)Cc1c[nH]c2ccc(OCc3cccs3)cc12.Cl` (stereo not given) was tested, and the H1.0 immunofluorescence intensity was 87.9 (inactive).
With `CC1CC(C)C(=O)C(C(O)CC2CC(=O)NC(=O)C2)C1` (stereo not given) [Cycloheximide] the H1.0 immunofluorescence intensity was 110 (inactive).
With `CN1C(=O)CCS(=O)(=O)C1c1ccc(Cl)cc1` (stereo not given) [Chlormezanone] the H1.0 immunofluorescence intensity was 85.9 (inactive).
With `CCCCCCC(=O)CCCCCCC=CCC(O)C(O)C(N)(CO)C(=O)O` (stereo not given) [Myriocin] the H1.0 immunofluorescence intensity was 99.4 (inactive).
For `C[N+]1(C)C2CCC1CC(OC(=O)c1c[nH]c3ccccc13)C2.[I-]` (stereo not given) [3-Tropanylindole-3-carboxylate methiodide], the H1.0 immunofluorescence intensity was 95.5 (inactive).
With `CC(C)C1(NC(=O)C2CC3c4cccc5[nH]cc(c45)CC3N(C)C2)OC2(O)C3CCCN3C(=O)C(Cc3ccccc3)N2C1=O.CS(=O)(=O)O` (stereo not given) [Dihydroergocristine mesylate] the H1.0 immunofluorescence intensity was 91.4 (inactive).
In the case of `Cl.c1ccc2c(c1)OCC(C1=NCCN1)O2` (stereo not given) [Idazoxan hydrochloride], the H1.0 immunofluorescence intensity is reported as 99.6 (inactive).
For `CCCCCCC(C)(C)c1ccc(C2CC(O)CCC2CCCO)c(O)c1` (stereo not given), the H1.0 immunofluorescence intensity was 91.7 (inactive).
With `c1ccc2c(c1)[nH]c1cnccc12` [Norharmane] the H1.0 immunofluorescence intensity was 97.6 (inactive).
With `CC1=C(O)C(=O)C=C2C1=CC=C1C2(C)CCC2(C)C3CC(C)(C(=O)O)CCC3(C)CCC12C` (stereo not given) [Celastrol] the H1.0 immunofluorescence intensity was 120 (inactive).
With `CC1=NN=C(c2ccc(N)cc2)c2cc3c(cc2C1)OCO3.Cl` the H1.0 immunofluorescence intensity was 106 (inactive).
`Cc1ccc(S(=O)(=O)NC(CCCCN)C(=O)CCl)cc1.Cl` [Na-p-Tosyl-L-lysine chloromethyl ketone hydrochloride] was tested, and the H1.0 immunofluorescence intensity was 95.7 (inactive).
In the case of `NC1(C(=O)O)CCC(C(=O)O)C1` (mixture of isomers), the H1.0 immunofluorescence intensity is reported as 96.5 (inactive).
In the case of `Cc1[nH]c2ccc(O)cc2c1CCN.O=C(O)C=CC(=O)O` [2-Methyl-5-hydroxytryptamine maleate], the H1.0 immunofluorescence intensity is reported as 98.3 (inactive).
With `COC1C(O)C(C)OC(OC2CCC3(C=O)C(CCC4C3CCC3(C)C(C5=CC(=O)OC5)CCC43O)C2)C1O` (stereo not given) [Peruvoside] the H1.0 immunofluorescence intensity was 107 (inactive).
In the case of `CCCN(CCC)C1CCc2c(F)ccc(O)c2C1.Cl` (stereo not drawn) [S(-)-UH-301 hydrochloride], the H1.0 immunofluorescence intensity is reported as 98.7 (inactive).
In the case of `CN1[C@@H]2CC[C@H]1C[C@@H](OC(=O)[C@H](CO)c1ccccc1)C2` [L-Hyoscyamine], the H1.0 immunofluorescence intensity is reported as 95 (inactive).
For `COCC1OC(=O)c2coc3c2C1(C)C1=C(C3=O)C2CCC(=O)C2(C)CC1OC(C)=O` (stereo not given) [Wortmannin], the H1.0 immunofluorescence intensity was 90.9 (inactive).
In the case of `CS(=O)(=O)O.Cc1c(C(=O)c2cccc3ccccc23)c2cccc3c2n1C(CN1CCOCC1)CO3` (stereo not drawn) [( R)-(+)-WIN 55,212-2 mesylate], the H1.0 immunofluorescence intensity is reported as 131 (active).
In the case of `CN(C)C(=O)Oc1cccc([N+](C)(C)C)c1.[Br-]` [Neostigmine bromide], the H1.0 immunofluorescence intensity is reported as 89.5 (inactive).
In the case of `NCCc1c[nH]c2ccc(C(N)=O)cc12.O=C(O)C=CC(=O)O` [5-Carboxamidotryptamine maleate], the H1.0 immunofluorescence intensity is reported as 91.3 (inactive).
With `CN1CC(CNC(=O)OCc2ccccc2)CC2c3cccc4c3c(cn4C)CC21` (stereo not given) [Metergoline] the H1.0 immunofluorescence intensity was 118 (inactive).
`CC(C)c1cc2c(c(O)c1O)C1(C(=O)O)CCCC(C)(C)C1CC2` (stereo not given) [Carnosic acid] was tested, and the H1.0 immunofluorescence intensity was 95.3 (inactive).
In the case of `CC(=O)C1CCC2C3CCC4CC(O)CCC4(C)C3CCC12C` (stereo not drawn) [5alpha-Pregnan-3alpha-ol-20-one], the H1.0 immunofluorescence intensity is reported as 90.5 (inactive).
In the case of `CC1=C(O)C(=O)C2OC2C1=O` (single isomer, unassigned; (-)), the H1.0 immunofluorescence intensity is reported as 96.7 (inactive).
In the case of `CC12C(=O)OC(=O)C1(C)C1CCC2O1` (stereo not given) [Cantharidin], the H1.0 immunofluorescence intensity is reported as 210 (active).
`CCCCCC=CCC=CCC=CC=CC(CCCC(=O)O)OO` (stereo not given) was tested, and the H1.0 immunofluorescence intensity was 98.5 (inactive).
`CCCN(CCC)C(=O)Cc1c(-c2ccc(Cl)cc2)nc2ccc(Cl)cn12` was tested, and the H1.0 immunofluorescence intensity was 100 (inactive).
`NC(CCCCCP(=O)(O)O)C(=O)O` (stereo not drawn) [D(-)-2-Amino-7-phosphonoheptanoic acid] was tested, and the H1.0 immunofluorescence intensity was 97.7 (inactive).
For `Cl.Cl.Clc1cccc(N2CCNCC2)c1` [1-(3-Chlorophenyl)piperazine dihydrochloride], the H1.0 immunofluorescence intensity was 105 (inactive).
For `CNC1CC(c2ccc(Cl)c(Cl)c2)c2ccccc21.Cl` (stereo not given) [Indatraline hydrochloride], the H1.0 immunofluorescence intensity was 110 (inactive).
For `COc1ccc2c(c1)C13CCCCC1C(C2)NCC3.Cl` (stereo not given) [3-Methoxy-morphanin hydrochloride], the H1.0 immunofluorescence intensity was 97.3 (inactive).
In the case of `Cl.NCC#Cc1ccccc1` [3-Phenylpropargylamine hydrochloride], the H1.0 immunofluorescence intensity is reported as 80.3 (inactive).
For `NNC(=O)c1ccc(O)cc1` [4-Hydroxybenzhydrazide], the H1.0 immunofluorescence intensity was 97.5 (inactive).
For `CCCN1CC(CSC)CC2c3cccc4[nH]cc(c34)CC21.CS(=O)(=O)O` (stereo not given) [Pergolide methanesulfonate], the H1.0 immunofluorescence intensity was 98.1 (inactive).
With `Cc1cc(C(=O)CN2CCCC2)c(C)n1-c1ccc(F)cc1` the H1.0 immunofluorescence intensity was 99.9 (inactive).
For `CN1CCc2cccc(Cl)c2CC1.Cl`, the H1.0 immunofluorescence intensity was 96.2 (inactive).
`Cc1o[nH]c(=O)c1CC(N)C(=O)O` (racemic) was tested, and the H1.0 immunofluorescence intensity was 96.3 (inactive).
`NC(CP(=O)(O)O)C(=O)O` (racemic) was tested, and the H1.0 immunofluorescence intensity was 82.6 (inactive).
